Data: ChEMBL document CHEMBL4513216, “Probing the Open Global Health Chemical Diversity Library for Multistage-Active Starting Points for Next-Generation Antimalarials” (ACS Infect Dis, 2020)
Among all 69,000 compounds or so, about 8,600 (12%) showed an effect of 50% or more. Shown is part of a subset that was picked to be rich in strong results.

Each compound was assayed on Plasmodium berghei (assay: Screen against P. berghei liver stage (PbLuc), transformed with Luciferase, at 10uM). Conditions: tested at 10 uM.
Format: functional, HepG2

SMILES | INHIBITION [%]
CCCn1cc(-c2ccnc(NC3CCCc4ccccc43)n2)c(C)n1 (centres undefined) | 72.3
CN1CC2(CCN(Cc3cccnc3)CC2)c2cccc(F)c21 | -16.9
CC(C)N(C)Cc1cnc2n1CCN(Cc1ccsc1)C2 | 21.4
CCn1cc(NC(=O)CN2CCC(Oc3ccc(F)cc3)CC2)c(C)n1 | 58
COCCN1C[C@@H](C)[C@@]2(COCCN(C(=O)c3cccs3)C2)C1 | 20.1
CC(=O)NCCNC(=O)c1ccc(C)c(-n2cccc2)c1 | 10.7
N#CC1(C(=O)N2CCN(Cc3cscn3)CC2)CCCCC1 | 25.6
C[C@@H](NC(=O)c1ccc(Cl)cc1)c1onc(-c2cccnc2)c1C(=O)O | -4.82
CCOC(=O)C1CC2(CCCCC2)N2CCC(=O)N12 (centres undefined) | 54
COCCNC(=O)c1nnc2ccc(N3CCOCC3)cc2n1 | 54
Cc1ccc(C2COCCN2C(=O)c2ccc(N(C)C)cc2)o1 (centres undefined) | -0.79
CC(=O)N1CCO[C@@H]2CN(C(=O)c3ccc4ncccc4c3)CC[C@@H]2C1 | 49.1
O=C(c1ncccn1)N1C[C@@H]2CN(Cc3cccnc3)CCO[C@@H]2C1 | -1.26
Cc1ccc(N2CC[C@H](O)[C@@H]2Cc2cnn(C)c2)nn1 | -15.9
CCCN1CCc2[nH]cnc2C12CCN(C(=O)Cn1ccnc1C)CC2 | 57
COC(=O)c1cccc(C(=O)N(C)Cc2cccc(O)c2)c1 | 7.44
Cc1ccc(CN2C[C@@H]3CCCO[C@@H]3[C@H](N(C)Cc3ccco3)C2)s1 | -15.1
CNc1ncccc1CN1CCN(C)CC(C(N)=O)C1 (centres undefined) | 33.2
COc1ccc(CN2CCC3(CCN(c4cccnc4)C3=O)C2)cc1 (centres undefined) | 8.67
Cc1cc(C(=O)N2CCO[C@H]3[C@H](Oc4ccccn4)CC[C@@H]32)c(C)[nH]1 | 32.1
COc1ccccc1OCC(=O)NS(=O)(=O)c1cc(F)ccc1F | 5.14
Cc1ccc(C(=O)N2CCC3(CC2)C(=O)NCCN3C)cc1O | 4.64
CN(C)CC(=O)N1CCO[C@@H]2CC(COCc3ccncc3)C[C@H]21 (some centres undefined) | 11.3
COc1ccc(Oc2ncccc2NC(=O)N2CC[C@H](O)C2)cc1 | 16.3
O=C1CC(N(C(=O)COc2ccc(F)cc2F)C2CC2)C(=O)N1 (centres undefined) | 0.472
CCCc1cc(NC2CCc3nc(C(C)C)nn3C2)n2ncnc2n1 (centres undefined) | -5.65
COCCOc1ccc(CNc2nc3ccccc3nc2N)cn1 | 80.9
Cc1noc(CN2CCN(C(=O)N(C)C)CC2)n1 | 23.5
Cc1noc(C)c1CN1CCOC(CNc2cccnn2)C1 (centres undefined) | -7.35
